For six compounds, growth results are on record in PubChem BioAssay (NCI).

Several values for one entry are separate records, joined by “and”; a condition that tells them apart may be missing. Equal entries are not always repeated. About 83,000 compounds went through this panel and 20% of them were active in at least one assay; those are over-represented in the sample as a whole.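 96-well plates, one dose, 48 hours. Percent growth reported; active if below 10.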 Activity calls are given as the source filed them.

Some test systems named below: NCI-H23 lung; NCI-H522 lung; MDA-MB-231 breast; M14 melanoma; SK-MEL-5 melanoma; UACC-62 melanoma; LOX IMVI melanoma; CCRF-CEM leukemia; MOLT-4 leukemia; SR leukemia; OVCAR-8 ovarian; OVCAR-5 ovarian; OVCAR-4 ovarian; IGROV1 ovarian; HS 578T breast; NCI/ADR-RES ovarian; T-47D breast; MCF7 breast; HCT-116 colon; KM12 colon.
Holding throughout (assay): NCI-60 one-dose screen, 48 h (100 = growth as untreated, 0 = no growth, -100 = all killed)
Conditions in all cases: 10 µM

Take `CC1=C2C(=C[C@@](C)(COC(=O)c3ccc(S(=O)(=O)F)cc3)[C@@H]2OC(=O)c2ccc(S(=O)(=O)F)cc2)C(=O)[C@](C)(O)C12CC2`: the growth in the experiment on NCI-H23 lung is -21.4% (active); with NCI-H522 lung, -52% (active); with MDA-MB-231 breast, 1.44% (active); in the experiment with M14 melanoma it was -46.3% (active); with SK-MEL-5 melanoma it was -96.9% (active); with UACC-62 melanoma, -38.7% (active). Besides, the growth in the experiment with LOX IMVI melanoma was 6.84% (active); with CCRF-CEM leukemia, 36.3% (inactive); with MOLT-4 leukemia it was 23.4% (inactive); in the experiment on SR leukemia it was 16.3% (inactive); in the experiment on OVCAR-8 ovarian, 5.91% (active); in the experiment on OVCAR-5 ovarian, 4.81% (active). For the same compound, the growth in the experiment on OVCAR-4 ovarian was -9.11% (active); in the experiment with IGROV1 ovarian it was 0.149% (active); in the experiment on HS 578T breast, 33.4% (inactive); with NCI/ADR-RES ovarian, 9.12% (active); with T-47D breast it was -20% (active); in the experiment on MCF7 breast, 6.34% (active). The growth in the experiment with HCT-116 colon is 0.583% (active); in the experiment on KM12 colon, 28.2% (inactive).
As to `CC1=C2C(=C[C@@](C)(C=O)[C@@H]2O)C(=O)[C@](C)(O)C12CC2`, the growth was -24% (active) with NCI-H23 lung; 12.9% (inactive) with NCI-H522 lung; 14% (inactive) in the experiment with MDA-MB-231 breast; 2% (active) with M14 melanoma; -79.5% (active) in the experiment on SK-MEL-5 melanoma; -48.5% (active) with UACC-62 melanoma. Further, the growth in the experiment with LOX IMVI melanoma was 2.16% (active); in the experiment with CCRF-CEM leukemia it was 22.6% (inactive); in the experiment on MOLT-4 leukemia it was 16.5% (inactive); in the experiment with SR leukemia, 14.5% (inactive); with OVCAR-8 ovarian, 14.1% (inactive); in the experiment with OVCAR-5 ovarian, 6.05% (active). The growth with OVCAR-4 ovarian was 19.3% (inactive); with IGROV1 ovarian, 9.24% (active); in the experiment on HS 578T breast, 33.5% (inactive); with NCI/ADR-RES ovarian it was 1.41% (active); in the experiment with T-47D breast, 11.7% (inactive); in the experiment on MCF7 breast, 3.05% (active). The growth in the experiment on HCT-116 colon was 6.13% (active); with KM12 colon, 27.4% (inactive).
For the compound `CC1=C(CN(O)C(N)=O)C2=C(C)C3(CC3)[C@@](C)(O)C(=O)C2=C1`, the growth in the experiment with NCI-H23 lung was -28.5% (active); with NCI-H522 lung, 0.934% (active); with MDA-MB-231 breast, 6.59% (active); in the experiment with M14 melanoma, -63% (active); with SK-MEL-5 melanoma, -61.6% (active); in the experiment with UACC-62 melanoma, -19.7% (active). Also, the growth with LOX IMVI melanoma is -27.6% (active); in the experiment on CCRF-CEM leukemia it was 94.7% (inactive); in the experiment on MOLT-4 leukemia, 104% (inactive); with SR leukemia it was 67.6% (inactive); in the experiment with OVCAR-8 ovarian it was 1.75% (active); in the experiment on OVCAR-5 ovarian, 17.5% (inactive). For the same compound, the growth in the experiment with OVCAR-4 ovarian was -0.96% (active); with IGROV1 ovarian, 11.1% (inactive); with HS 578T breast, -16.8% (active); in the experiment with NCI/ADR-RES ovarian, -5.11% (active); in the experiment with T-47D breast it was -3.77% (active); in the experiment on MCF7 breast, 9.79% (active). Further, the values for the growth in the experiment with HCT-116 colon and in the experiment on KM12 colon were 4.72% (active) and 3.43% (active), respectively.
In the case of `COC1[C@@H]2C[C@H]3C(C)(C)O[C@@](C/C=C(/C)C(=O)O)(C2=O)[C@]32Oc3c(CC=C(C)C)c4c(c(O)c3C(=O)[C@H]12)C=CC(C)(C)O4` (stereo not given in full), the growth was -64.5% (active) with NCI-H23 lung; -68.6% (active) in the experiment on NCI-H522 lung; -18.3% (active) in the experiment on MDA-MB-231 breast; -53.9% (active) in the experiment on M14 melanoma; -98.4% (active) in the experiment on SK-MEL-5 melanoma; -70% (active) with UACC-62 melanoma. For the same compound, the growth in the experiment on LOX IMVI melanoma was -97.2% (active); in the experiment with CCRF-CEM leukemia, -1.89% (active); in the experiment on MOLT-4 leukemia, -8.14% (active); in the experiment with SR leukemia it was 1.28% (active); in the experiment with OVCAR-8 ovarian, -58.5% (active); in the experiment with OVCAR-5 ovarian, -40% (active). Moreover, the growth in the experiment with OVCAR-4 ovarian was -33.7% (active); in the experiment with IGROV1 ovarian it was -26% (active); with HS 578T breast, 22.9% (inactive); with NCI/ADR-RES ovarian, -10.9% (active); in the experiment on T-47D breast it was -27.2% (active); in the experiment with MCF7 breast it was -78.8% (active). Moreover, the growth in the experiment with HCT-116 colon is -61.4% (active); in the experiment with KM12 colon it was -84.3% (active).
In the case of `C/C=C/CC(C)C(O)[C@H](NC(=O)[C@@H]1CCCN1C(=O)C(C)(C)NC(=O)CCCCCCCCC)C(=O)N[C@@](C)(CC)C(=O)N[C@@H](CCC(N)=O)C(=O)N[C@H](CCC(N)=O)C(=O)NC(C)(C)C(=O)N[C@@](C)(CC)C(=O)N[C@@H](CCC(N)=O)C(=O)N[C@H](CC(C)C)C(=O)N[C@H](CO)CC(C)C` (stereo not given in full), the growth in the experiment with NCI-H23 lung is 105% (inactive) and -48.3% (active); in the experiment on NCI-H522 lung it was 101% (inactive) and -77.6% (active); with MDA-MB-231 breast, 106% (inactive) and -96.8% (active); with M14 melanoma it was 100% (inactive) and -67.5% (active); in the experiment on SK-MEL-5 melanoma it was 99.9% (inactive) and -90.2% (active); in the experiment with UACC-62 melanoma it was 96% (inactive) and -96.8% (active). For the same compound, the growth in the experiment with LOX IMVI melanoma was 101% (inactive) and -88.2% (active); in the experiment on CCRF-CEM leukemia it was 98.9% (inactive) and -46.2% (active); in the experiment on MOLT-4 leukemia it was 101% (inactive) and -14.5% (active); in the experiment on SR leukemia it was 92% (inactive) and 11.3% (inactive); in the experiment with OVCAR-8 ovarian, 99.4% (inactive) and -48.6% (active); in the experiment with OVCAR-5 ovarian, 106% (inactive) and -64.3% (active). The growth was 106% (inactive) and 19.2% (inactive) with OVCAR-4 ovarian; 106% (inactive) and -23.2% (active) in the experiment on IGROV1 ovarian; 109% (inactive) and -71.9% (active) in the experiment on HS 578T breast; 106% (inactive) and -38.7% (active) in the experiment with NCI/ADR-RES ovarian; 95.9% (inactive) and -31.3% (active) in the experiment on T-47D breast; 96.1% (inactive) and -68.2% (active) in the experiment on MCF7 breast. For the same compound, the growth in the experiment on HCT-116 colon was 102% (inactive) and 0.686% (active); with KM12 colon, 108% (inactive) and -60.9% (active).
Take `CCC(C)[C@H]1C(=O)O[C@H](C(C)C)C(=O)N(C)[C@@H](C(C)C)C(=O)O[C@H](C(C)C)C(=O)N(C)[C@@H](C(C)C)C(=O)O[C@H](C(C)C)C(=O)N1C` (stereo not given in full): the growth was 10% (inactive) in the experiment with NCI-H23 lung; 7.23% (active) with NCI-H522 lung; 7.98% (active) in the experiment on MDA-MB-231 breast; 21.2% (inactive) with M14 melanoma; -33.5% (active) in the experiment with SK-MEL-5 melanoma; 9.22% (active) in the experiment on UACC-62 melanoma. In addition, the growth was 9.79% (active) in the experiment on LOX IMVI melanoma; 7.02% (active) with CCRF-CEM leukemia; -13% (active) in the experiment on MOLT-4 leukemia; 8.09% (active) in the experiment on SR leukemia; 14.9% (inactive) with OVCAR-8 ovarian; 20.7% (inactive) with OVCAR-5 ovarian. For the same compound, the growth with OVCAR-4 ovarian was 20.3% (inactive); with IGROV1 ovarian, 34.4% (inactive); in the experiment with HS 578T breast, 30.4% (inactive); in the experiment on NCI/ADR-RES ovarian, 5.25% (active); in the experiment on T-47D breast, 3.16% (active); with MCF7 breast, 12.5% (inactive). For the same compound, the values for the growth with HCT-116 colon and in the experiment on KM12 colon were 12.2% (inactive) and 16.4% (inactive), respectively.
